From PubChem BioAssay AID1159580 (chemical genetic matrix, 2015)
“And” between values parts separate entries of the source, which are not always exact repeats. Identical values can stand only once. Out of some 5,500 compounds screened, about 2,000 (36%) were called active. Roughly 18% stayed inconclusive and do not appear here. Cut-off read from the data, not from the text of the source: active = normalized growth mostly below about 0.91 (no sharp cut-off); inconclusive = no clear call, values can overlap the other calls; inactive = mostly above about 0.92. Some of the results follow.

Test: chemical genetic growth profiling, strain panel (AID 1159580);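 note: tested at 20 µM; growth read once vehicle control cultures reached saturation at 30 °C; 1 = growth at the plate median or of vehicle wells; lower values mean less growth of the strain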
Details: S. cerevisiae deletion strains, growth OD

Measured: normalized growth

CCCCCCCCCCCCC[N+](C)(C)Cc1ccccc1
active: locus YAL013W, strain DEP1, active compounds read low 0.0555 | locus YAL021C, strain ccr4, active compounds read low 0.0637 | locus YAL026C, strain drs2, active compounds read low 0.0609 | locus YAL030W, strain snc1, active compounds read low 0.0556 | locus YBL061C, strain skt5, active compounds read low 0.0585 | locus YBR009C, strain hhf1, active compounds read low 0.0639 | locus YBR021W, strain FUR4, active compounds read low 0.0876 | locus YBR023C, strain chs3, active compounds read low 0.0617 | locus YBR171W, strain sec66, active compounds read low 0.0746 | locus YBR229C, strain ROT2, active compounds read low 0.0463 | locus YBR231C, strain swc5, active compounds read low 0.0605 | locus YBR279W, strain paf1, active compounds read low 0.0571 | locus YCL011C, strain gbp2, active compounds read low 0.0555 | locus YCL016C, strain dcc1, active compounds read low 0.0666 | locus YCL029C, strain bik1, active compounds read low 0.0604 | locus YCL069W, strain vba3, active compounds read low 0.0638 | locus YCR088W, strain abp1, active compounds read low 0.059 | locus YDL005C, strain med2, active compounds read low 0.073 | locus YDL035C, strain GPR1, active compounds read low 0.0501 | locus YDL040C, strain nat1, active compounds read low 0.0568 | locus YDL074C, strain BRE1, active compounds read low 0.078 | locus YDL101C, strain DUN1, active compounds read low 0.0549 | locus YDL134C, strain PPH21, active compounds read low 0.0476 | locus YDL185W, strain tfp1, active compounds read low 0.0592 | locus YDL192W, strain arf1, active compounds read low 0.0605 | locus YDR001C, strain nth1, active compounds read low 0.0567 | locus YDR069C, strain doa4, active compounds read low 0.0672 | locus YDR101C, strain arx1, active compounds read low 0.0615 | locus YDR137W, strain rgp1, active compounds read low 0.12 | locus YDR159W, strain sac3, active compounds read low 0.0884 | locus YDR162C, strain NBP2, active compounds read low 0.0468 | locus YDR195W, strain ref2 0.118 | locus YDR297W, strain sur2, active compounds read low 0.0581 | locus YDR318W, strain mcm21, active compounds read low 0.063 | locus YDR334W, strain swr1, active compounds read low 0.0601 | locus YDR335W, strain msn5, active compounds read low 0.0563 | locus YDR388W, active compounds read low 0.0567 | locus YDR392W, strain spt3, active compounds read low 0.0701 | locus YDR502C, strain sam2, active compounds read low 0.0651 | locus YEL003W, strain gim4, active compounds read low 0.0517 | locus YEL037C, strain rad23, active compounds read low 0.0542 | locus YEL061C, strain CIN8 (second series), active compounds read low 0.0587 | locus YEL061C, strain CIN8, active compounds read low 0.0483 | locus YER015W, strain faa2, active compounds read low 0.0622 | locus YER016W, strain bim1, active compounds read low 0.063 | locus YER110C, active compounds read low 0.0733 | locus YER111C, strain swi4, active compounds read low 0.0674 | locus YER155C, strain BEM2 (second series), active compounds read low 0.0862 | locus YER155C, strain BEM2, active compounds read low 0.0618 | locus YER167W, strain BCK2, active compounds read low 0.0502 | locus YFR010W, strain ubp6, active compounds read low 0.0662 | locus YGL078C, strain dbp3, active compounds read low 0.0681 | locus YGL086W, strain mad1, active compounds read low 0.0582 | locus YGL167C, strain pmr1, active compounds read low 0.0698 | locus YGL173C, strain kem1, active compounds read low 0.0657 | locus YGL227W, strain vid30, active compounds read low 0.0603 | locus YGL240W, strain doc1, active compounds read low 0.0764 | locus YGL248W, strain PDE1, active compounds read low 0.0462 | locus YGL253W, strain hxk2, active compounds read low 0.0524 | locus YGR078C, strain PAC10, active compounds read low 0.0524 | locus YGR135W, strain pre9, active compounds read low 0.0647 | locus YGR229C, strain SMI1, active compounds read low 0.0592 | locus YGR252W, strain gcn5, active compounds read low 0.206 | locus YHR013C, strain ard1, active compounds read low 0.102 | locus YHR027C, strain rpn1, active compounds read low 0.0626 | locus YHR030C, strain SLT2, active compounds read low 0.0492 and 0.104 | locus YHR079C, strain IRE1 (second series), active compounds read low 0.0567 | locus YHR079C, strain IRE1, active compounds read low 0.111 | locus YHR094C, strain hxt1, active compounds read low 0.058 | locus YHR129C, strain ARP1, active compounds read low 0.0544 | locus YHR142W, strain chs7, active compounds read low 0.0737 | locus YHR200W, strain rpn10, active compounds read low 0.0601 | locus YIL066C, strain RNR3, active compounds read low 0.0508 | locus YIL073C, strain SPO22, active compounds read low 0.129 | locus YIL125W, strain kgd1, active compounds read low 0.0665 | locus YIR030C, strain dcg1, active compounds read low 0.0594 | locus YJL092W, strain hpr5, active compounds read low 0.0601 | locus YJL095W, strain BCK1 (second series), active compounds read low 0.0575 | locus YJL095W, strain BCK1, active compounds read low 0.0546 and 0.0934 | locus YJL115W, strain asf1, active compounds read low 0.0698 | locus YJL129C, strain trk1, active compounds read low 0.0815 | locus YJL134W, strain LCB3, active compounds read low 0.0471 | locus YJL154C, strain vps35, active compounds read low 0.0584 | locus YJL164C, strain tpk1, active compounds read low 0.0596 | locus YJL166W, strain qcr8, active compounds read low 0.0642 | locus YJL168C, strain set2, active compounds read low 0.0571 | locus YJL187C, strain SWE1 (second series), active compounds read low 0.0466 | locus YJR043C, strain POL32, active compounds read low 0.0593 | locus YJR066W, strain TOR1, active compounds read low -0.000757
